Reference: PubChem BioAssay (NCI)
“And” between values parts separate entries of the source, which are not always exact repeats. Equal values may be shown once. This is part of a sample that, as a whole, favours compounds with a hit. Of some 83,000 tested, about 20% had one in any assay.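 A percent growth of 40 corresponds to 60% growth inhibition; 0 means no net growth; -100 means all cells died. Active threshold: below 10.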 A number with no mark means an inactive call. The source made the active and inactive calls.

Assays:
Assay in all cases: NCI-60 one-dose screen, 48 h (100 = growth as untreated, 0 = no growth, -100 = all killed)
NCI-H322M lung = conditions: 10 µM
HOP-62 NSCLC = conditions: 10 µM
NCI-H460 lung = conditions: 10 µM
NCI-H522 lung = conditions: 10 µM
A549/ATCC NSCLC = conditions: 10 µM
DU-145 prostate = conditions: 10 µM
MALME-3M melanoma = conditions: 10 µM
SF-268 CNS = conditions: 10 µM
SF-295 CNS = conditions: 10 µM
SF-539 CNS = conditions: 10 µM
UACC-257 melanoma = conditions: 10 µM
M14 melanoma = conditions: 10 µM
HCT-15 colon = conditions: 10 µM
HT29 colon = conditions: 10 µM
SNB-75 CNS = conditions: 10 µM
PC-3 prostate = conditions: 10 µM
SK-MEL-5 melanoma = conditions: 10 µM
UACC-62 melanoma = conditions: 10 µM
SK-MEL-2 melanoma = conditions: 10 µM
HL-60(TB) leukemia = conditions: 10 µM unless noted

Question: What does the source list for `O=C(NC([Se])=NC1CCCCC1)c1ccccc1`?
Answer: growth (NCI-H322M lung): 4.78% (active); growth (HOP-62 NSCLC): 15.3%; growth (NCI-H460 lung): 11.6%; growth (NCI-H522 lung): -30.9% (active); growth (A549/ATCC NSCLC): 21.1%; growth (DU-145 prostate): 46.2%; growth (MALME-3M melanoma): 94.4%; growth (SF-268 CNS): 96.2%; growth (SF-295 CNS): 8.53% (active); growth (SF-539 CNS): 14.3%; growth (UACC-257 melanoma): 30.8%; growth (M14 melanoma): 69.8%; growth (HCT-15 colon): 44%; growth (HT29 colon): 29.7%; growth (SNB-75 CNS): 17.8%; growth (PC-3 prostate): 51.3%; growth (SK-MEL-5 melanoma): 18%; growth (UACC-62 melanoma): 9.12% (active); growth (SK-MEL-2 melanoma): -2.88% (active); growth (HL-60(TB) leukemia): 16%

Question: How did the growth (NCI-H322M lung) turn out when `COc1ccc(OC)c(/C=C/C(=O)c2nc3ccccc3n2Cc2ccc(F)cc2)c1` was run?
Answer: 6.69% (active)

Question: What about the growth (HOP-62 NSCLC) of the same molecule?
Answer: -40.4% (active)

Question: And the growth (NCI-H460 lung)?
Answer: -30.9% (active)

Question: What about the growth (NCI-H522 lung) of the same molecule?
Answer: -52.4% (active)

Question: What about the growth (A549/ATCC NSCLC) of the same molecule?
Answer: 8.34% (active)

Question: And the growth (DU-145 prostate)?
Answer: 4.91% (active)

Question: And the growth (MALME-3M melanoma)?
Answer: -36.9% (active)

Question: What about the growth (SF-268 CNS) of the same molecule?
Answer: 14.8%

Question: What about the growth (SF-295 CNS) of the same molecule?
Answer: -21.3% (active)

Question: And the growth (SF-539 CNS)?
Answer: -80.4% (active)

Question: What about the growth (UACC-257 melanoma) of the same molecule?
Answer: 15.3%

Question: What about the growth (M14 melanoma) of the same molecule?
Answer: -7.79% (active)

Question: What about the growth (HCT-15 colon) of the same molecule?
Answer: -61.8% (active)

Question: What about the growth (HT29 colon) of the same molecule?
Answer: -44.7% (active)

Question: And the growth (SNB-75 CNS)?
Answer: 15.4%

Question: And the growth (PC-3 prostate)?
Answer: 0.247% (active)

Question: And the growth (SK-MEL-5 melanoma)?
Answer: -21.1% (active)

Question: And the growth (UACC-62 melanoma)?
Answer: -57.6% (active)

Question: And the growth (SK-MEL-2 melanoma)?
Answer: -28.2% (active)

Question: And the growth (HL-60(TB) leukemia)?
Answer: -11.3% (active)

Question: With `COC(=O)C[C@](O)(CCC(C)C)C(=O)O[C@H]1C(OC)=C[C@@]23CCCN2CCc2cc4c(cc2[C@@H]13)OCO4` as the molecule, how does the growth (NCI-H322M lung) read?
Answer: -9.27% (active)

Question: What about the growth (HOP-62 NSCLC) of the same molecule?
Answer: 4.64% (active)

Question: What about the growth (NCI-H460 lung) of the same molecule?
Answer: -26.2% (active)

Question: And the growth (NCI-H522 lung)?
Answer: -70% (active)

Question: And the growth (A549/ATCC NSCLC)?
Answer: -20.5% (active)

Question: And the growth (DU-145 prostate)?
Answer: -24.1% (active)

Question: What about the growth (MALME-3M melanoma) of the same molecule?
Answer: -45.1% (active)

Question: And the growth (SF-268 CNS)?
Answer: -21.7% (active)

Question: And the growth (SF-295 CNS)?
Answer: -23.6% (active)

Question: And the growth (SF-539 CNS)?
Answer: -51.4% (active)

Question: What about the growth (UACC-257 melanoma) of the same molecule?
Answer: -30.9% (active)

Question: And the growth (M14 melanoma)?
Answer: -76.4% (active)

Question: What about the growth (HCT-15 colon) of the same molecule?
Answer: -29.7% (active)

Question: What about the growth (HT29 colon) of the same molecule?
Answer: -47.5% (active)

Question: And the growth (SNB-75 CNS)?
Answer: -48.8% (active)

Question: What about the growth (PC-3 prostate) of the same molecule?
Answer: -23.5% (active)

Question: What about the growth (SK-MEL-5 melanoma) of the same molecule?
Answer: -70.4% (active)

Question: What about the growth (UACC-62 melanoma) of the same molecule?
Answer: -25.2% (active)

Question: And the growth (SK-MEL-2 melanoma)?
Answer: -46.4% (active)

Question: What about the growth (HL-60(TB) leukemia) of the same molecule?
Answer: -38.5% (active)

Question: How did the growth (NCI-H322M lung) turn out when `O=C(NC([Se])=NC1CCCCC1)c1ccc2c(c1)OCO2` was run?
Answer: 11.9%

Question: What about the growth (HOP-62 NSCLC) of the same molecule?
Answer: 23.3%

Question: What about the growth (NCI-H460 lung) of the same molecule?
Answer: 10.6%

Question: What about the growth (NCI-H522 lung) of the same molecule?
Answer: 42.1%

Question: What about the growth (A549/ATCC NSCLC) of the same molecule?
Answer: 26.8%

Question: What about the growth (DU-145 prostate) of the same molecule?
Answer: 49%

Question: And the growth (MALME-3M melanoma)?
Answer: 57.3%

Question: And the growth (SF-268 CNS)?
Answer: 122%

Question: What about the growth (SF-295 CNS) of the same molecule?
Answer: 6.53% (active)

Question: And the growth (SF-539 CNS)?
Answer: 56.9%

Question: And the growth (UACC-257 melanoma)?
Answer: 50.5%

Question: What about the growth (M14 melanoma) of the same molecule?
Answer: 60.2%

Question: And the growth (HCT-15 colon)?
Answer: 47.3%

Question: And the growth (HT29 colon)?
Answer: 55.6%

Question: And the growth (SNB-75 CNS)?
Answer: 10.6%

Question: And the growth (PC-3 prostate)?
Answer: 36.4%

Question: What about the growth (SK-MEL-5 melanoma) of the same molecule?
Answer: 79.3%

Question: And the growth (UACC-62 melanoma)?
Answer: 76.3%

Question: And the growth (SK-MEL-2 melanoma)?
Answer: 99.6%

Question: And the growth (HL-60(TB) leukemia)?
Answer: 65.7%

Question: With `O=C(CNc1nc(-c2ccccc2)cs1)Nc1ccc(Cl)cc1[N+](=O)[O-]` as the molecule, how does the growth (HL-60(TB) leukemia) read?
Answer: -15.1% (active)

Question: How did the growth (HL-60(TB) leukemia) turn out when `CCc1ccccc1NC(=O)N/C(N)=N/c1nc2ccccc2s1` was run?
Answer: -27.2% (active)

Question: With `COc1ccc2ccccc2c1/C=C1\SC(=Nc2ccc(O)cc2)NC1=O` as the molecule, how does the growth (HL-60(TB) leukemia) read?
Answer: -29.9% (active)

Question: How did the growth (HL-60(TB) leukemia) turn out when `CN1CCc2c(sc3ncnc(N/N=C/c4cn(-c5ccccc5)nc4-c4ccc(Cl)cc4)c23)C1` was run?
Answer: -12.4% (active)

Question: How did the growth (HL-60(TB) leukemia) turn out when `COc1ccc2[nH]c(=O)c(CSc3nccc(-c4ccc(OC)c(OC)c4)n3)cc2c1` was run?
Answer: 16.9%

Question: How did the growth (HL-60(TB) leukemia) turn out when `CN1C(=O)/C(=C/c2ccc(C(=O)Nc3ncc(Cc4ccc(Cl)cc4Cl)s3)cc2)SC1=S` was run?
Answer: 19.2%

Question: `CC(=O)Nc1cccc(-n2c(COc3ccc(Br)cc3)nc3ccccc32)c1` was tested. Which growth (HL-60(TB) leukemia) did it give?
Answer: 113% and 103%

Question: Which growth (HL-60(TB) leukemia) does the source give for `COc1ccc2c(c1)c(-c1cc3nc(-c4cn(C)c5ncc(Br)cc45)cc(N)n3n1)cn2C` here?
Answer: -59.7% (active)

Question: Which growth (HL-60(TB) leukemia) does the source give for `CCOC(=O)C1=C(N)N(c2ccc(C)cc2)C2=C(C(=O)CC(C)(C)C2)C1c1ccccc1OC` (configuration not stated) here?
Answer: 98.9%

Question: How did the growth (HL-60(TB) leukemia) turn out when `C=CCSc1nnc(-c2c(C)nc3sccn23)o1` was run?
Answer: 119%

Question: How did the growth (HL-60(TB) leukemia) turn out when `O=C(Nc1nc2ccc([N+](=O)[O-])cc2s1)Nc1ccccc1F` was run?
Answer: -8.08% (active)

Question: How did the growth (HL-60(TB) leukemia) turn out when `O=C(CNc1nc(-c2ccccc2)cs1)Nc1ccc([N+](=O)[O-])cc1Cl` was run?
Answer: 21.9%

Question: Which growth (HL-60(TB) leukemia) does the source give for `CC(=O)Nc1ccc(C(=O)NC(=S)Nc2ccc(S(N)(=O)=O)cc2)cc1` here?
Answer: 95.5%

Question: Which growth (HL-60(TB) leukemia) does the source give for `Cc1ccc(-c2nc(Nc3ccc(S(N)(=O)=O)cc3)c3ccccc3n2)cc1` here?
Answer: 24.9%

Question: How did the growth (HL-60(TB) leukemia) turn out when `Cc1cc2nc3c4ccccc4n(CC4=NCCN4)c3nc2cc1C` was run?
Answer: -55.6% (active)

Question: Which growth (HL-60(TB) leukemia) does the source give for `Cc1nc(N)ncc1-c1ccc2ncnc(N3CCc4cc(F)c(Cl)cc43)c2c1` here?
Answer: 46.6%

Question: Which growth (HL-60(TB) leukemia) does the source give for `C=C1CCC2C3(C)COC(c4ccccc4F)OC3CCC2(C)C1CC(O)C1=CCOC1=O` (configuration not stated) here?
Answer: 70.5%
